# Source: PubChem BioAssay
# Only a selection was taken, and hits are over-represented in it overall.
# FECH inh: blocks human mitochondrial ferrochelatase activity | purified FECH, Ni-mesoporphyrin absorbance 550 nm | calls only at 10 µM (by protocol) | 20,000 compounds, 3.3% hits | AID 1671448;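 active = enzyme reaction rate more than 3 SD below the solvent-only control wells on the same plate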;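 note: lower slope than DMSO wells means FECH inhibition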
# Target sequence (P22830 whole entry, looked up): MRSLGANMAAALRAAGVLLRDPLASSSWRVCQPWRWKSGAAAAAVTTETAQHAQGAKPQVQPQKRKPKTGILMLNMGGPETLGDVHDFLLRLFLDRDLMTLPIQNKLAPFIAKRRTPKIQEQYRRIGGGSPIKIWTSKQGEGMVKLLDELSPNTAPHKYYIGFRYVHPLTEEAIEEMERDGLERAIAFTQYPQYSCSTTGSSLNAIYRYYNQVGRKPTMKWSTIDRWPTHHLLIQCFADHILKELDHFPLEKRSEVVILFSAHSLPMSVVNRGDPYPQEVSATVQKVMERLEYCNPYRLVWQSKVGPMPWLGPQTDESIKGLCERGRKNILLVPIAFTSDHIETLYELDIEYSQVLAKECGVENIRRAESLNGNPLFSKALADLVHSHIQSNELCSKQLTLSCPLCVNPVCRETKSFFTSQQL
# Calls only; n = inactive; + = active, no number.
SMILES,FECH inh
Cc1nc2nc(-c3ccccc3)nn2c(Sc2ccccc2NC(=O)c2cccs2)c1C,n
CCc1ccc(-c2noc3c(=O)n(CCC(=O)Nc4ccc(S(N)(=O)=O)cc4)cnc23)cc1,n
CCOC(=O)c1ccc(NC(=O)CN2CCCN(Cc3cccc(F)c3)S2(=O)=O)cc1,n
CCOC(=O)CCc1c(C)nc2nc(CNc3cccc(C(F)(F)F)c3)[nH]n2c1=O,+
CN1CCN(c2nc(Nc3ccc4c(c3)OCO4)c3cnn(-c4ccccc4)c3n2)CC1,n
Cc1cc(C)cc(NS(=O)(=O)c2cc(C(=O)N3CCCCC3)cs2)c1,n
CCc1cccc(NC(=O)CN2CCCN(Cc3ccc(OC)cc3)S2(=O)=O)c1,n
CC(=O)c1ccc(N2CCN(S(=O)(=O)c3cc(C(=O)N4CCCCC4)cs3)CC2)cc1,n
Cc1cc(C)n2nc(CN(C(=O)c3ccc(F)cc3)c3ccc(Cl)cc3)nc2n1,n
CCOCc1nccc(-c2cc(C(=O)O)ccn2)n1,+
Cn1c(=O)c(C(=O)Nc2ccccc2Cl)nc2ccccc21,n
O=C(c1ccc(CN2CCCCC2)cc1)N1CCCC1Cn1cccn1 (stereo not given),n
COc1ccc(CNC(=O)NCCc2nc3cccnc3n2Cc2ccccc2)cc1,n
C=C(C)COc1cccc(C(=O)NC(C)c2nncn2C)c1 (stereo not given),n
C=CCOc1ccccc1CN(CC)C(=O)[C@@H](C)N,n
CC1CCCN(c2nc(Nc3ccc4c(c3)OCO4)c3cnn(-c4ccccc4)c3n2)C1 (stereo not given),n
CC(C)Cc1ncc2c(n1)CN(C(=O)Cc1cccnc1)C2,n
CCOc1ccc(NC(=O)c2cc(-c3ccc(OC)c(S(N)(=O)=O)c3)n[nH]2)cc1,n
COC(=O)CNC(=O)NCCn1c(-c2ccccc2)nc2cccnc21,+
O=C(CN1c2ccc(F)cc2-c2ccccc2S1(=O)=O)NCCCN1CCOCC1,n
Cc1cc(C)cc(NC(=O)NCCn2c(-c3ccncc3)nc3cccnc32)c1,n
Cc1ccc(NC(=O)CSc2cc(N3CCCCC3)ncn2)cc1F,n
Cc1cc(-c2nccn2CC2CCS(=O)(=O)C2)oc1C (stereo not given),n
COc1ccc(Nc2nc(N3CCN(CCO)CC3)nc3c2cnn3-c2ccccc2)cc1,n
Cc1cc(C)n2nc(CN(C(=O)c3ccc(C(C)(C)C)cc3)c3cccc(Cl)c3)nc2n1,n
SMILES,FECH inh
Cc1ccc(Nc2nc(N3CCN(C)CC3)nc3c2cnn3-c2ccccc2)cc1,n
c1cn(CCCNc2ccc3cc[nH]c3n2)cn1,n
CCOC(=O)CCc1c(C)nc2nc(CNc3ccccc3OCC)[nH]n2c1=O,n
Cc1cc2nc(CSc3nnc4c(n3)[nH]c3ccccc34)cc(=O)n2o1,+
CCOc1ccccc1-c1nc(CSc2nc(-c3ccc(OC)cc3)cc(=O)[nH]2)c(C)o1,n
Cc1nc2nc[nH]n2c(=O)c1NC(=O)NCc1ccc(F)cc1,n
NS(=O)(=O)c1ccc(NC(=O)c2noc3c2CCCC3)cc1,n
Cc1nc2nc(C)c(NC(=O)Nc3cccc(C(F)(F)F)c3)c(=O)n2[nH]1,n
CCN(CC)c1nccc(-c2cc(C(=O)O)ccn2)n1,n
CCOc1ccc(-c2cc(C(=O)Nc3ccc(S(N)(=O)=O)cc3)no2)cc1,+
CCOC(=O)c1[nH]c2ccccc2c1CN1CCN(c2ncc(F)cn2)CC1,+
CN(CCO)c1nc(Nc2ccc(Cl)cc2)c2cnn(-c3ccccc3)c2n1,+
CCOc1ccccc1NCc1nc2nc(C)c(Cc3ccc(Cl)cc3)c(=O)n2[nH]1,+
Cc1nc(-c2ccc(C(=O)N3CCCC3C(=O)Nc3cccc(C)c3C)cc2)no1 (stereo not given),n
c1ccc(Cn2cccn2)c(CN2CCC3(CCNCC3)CC2)c1,n
C=C(C)COc1cccc(C(=O)NCc2cn3cc(C)ccc3n2)c1,n
CN1CCC2(CC1)CN(C(=O)CCN1CCCC1)CCN2C,n
CN(C)S(=O)(=O)N1CCC(c2nnc(C(=O)Nc3ccc4c(c3)OCO4)s2)CC1,n
Cn1cc(C(=O)NCc2csc3ccc(Cl)cc23)ccc1=O,n
CCOc1ccc(N(Cc2nc3nc(C)cc(C)n3n2)C(=O)C(C)(C)C)cc1,n
Cc1ccc(-c2cc(C(=O)NCCc3ccc(S(N)(=O)=O)cc3)no2)cc1,n
c1ccc2c(CN3CCCCC3CCn3ccnc3)ccnc2c1 (stereo not given),+
COc1ccc(Br)cc1-c1nc(Cn2c(=O)c3cnc(C)nc3n(C)c2=O)c(C)o1,n
CCOC(=O)c1ccc(NC(=O)CN2CCN(Cc3ccc(F)cc3Cl)S2(=O)=O)cc1,n
O=C(O)c1cc(NS(=O)(=O)c2cccc(F)c2)cnc1N(Cc1ccccc1)Cc1ccccc1,n
SMILES,FECH inh
COc1cccc(N2CCN(S(=O)(=O)c3cc(C(=O)N4CCCC4)cs3)CC2)c1,n
Cc1ncc(CN2CCC(Cc3n[nH]c(=O)n3-c3ccccc3)CC2)cn1,n
CCc1nc2nc(C)c(NC(=O)Nc3cccc(C(F)(F)F)c3)c(=O)n2[nH]1,n
CC(C)(C)NC(=O)c1ccccc1NC(=O)CN1c2ccc(F)cc2-c2ccccc2S1(=O)=O,n
CCCCOc1ccc(S(=O)(=O)N2CCN(c3nc(C)cc(N4CCCC4)n3)CC2)cc1,+
CSc1nccc(-c2ccc(Cl)cc2Cl)n1,+
Cc1cccc(N(Cc2nc3nc(C)cc(C)n3n2)C(=O)c2ccc(F)cc2)c1,+
Cc1ccc(-c2cc(C(=O)NCc3ccc(S(N)(=O)=O)cc3)no2)cc1,n
COc1ccc(Nc2nc(N3CCOCC3)nc3c2cnn3-c2ccccc2)cc1,n
Cc1cccc(CNC(=O)c2ccccc2NC(=O)CC2C(=O)N(C)C(=O)N2C)c1 (stereo not given),n
C=CCn1c(CN2CC[C@H](O)C[C@@H]2C(=O)O)nc2ccccc21,n
CCC(=O)Nc1ccccc1-c1nnc(SC(CC)C(=O)Nc2ccc(C(=O)OC)cc2)[nH]c1=O (stereo not given),n
COC(=O)c1cc(NC(=O)CN2c3ccc(F)cc3-c3ccccc3S2(=O)=O)cc(C(=O)OC)c1,+
COc1ccc(OC)c(S(=O)(=O)NCc2nc3cccnc3n2Cc2ccccc2)c1,n
O=c1c(NC2CCN(Cc3ccccc3)CC2)c(-c2ccc3c(c2)CCCC3)c1=O,n
Cn1c(=O)n(CCN2CCOCC2)c(=O)c2cnc(-c3cccnc3)nc21,n
Cc1nc2nc[nH]n2c(=O)c1Oc1ccc(N)cc1,n
CCc1nc2nc(C)c(NC(=O)Nc3cccc(C)c3)c(=O)n2[nH]1,n
Cc1ccc(-c2nc3cccnc3n2CCNS(=O)(=O)c2ccc(C)cc2)cc1,n
Cc1sc2nc(CNCc3cn(CCC(N)=O)c4ccccc34)cn2c1C,n
COc1cc(NC(=O)CN2CCCN(Cc3ccc(C)cc3)S2(=O)=O)cc(OC)c1,n
CCn1cnnc1CCNc1nccc(N2CCC(O)C2)n1 (stereo not given),n
O=C(c1csc(S(=O)(=O)NC2CC2)c1)N1CCCC1,n
CCOc1ccc(CN(Cc2cccc3c2OCO3)C2CC2)cc1,n
NS(=O)(=O)c1ccccc1NC(=O)NCc1ccc(F)cc1,+
SMILES,FECH inh
Cc1nc2nc(Cc3cccc(F)c3)[nH]n2c(=O)c1C,n
CCc1ccccc1NCc1nc2nc(C)c(Cc3ccc(Cl)cc3)c(=O)n2[nH]1,+
CCOc1ccccc1N(Cc1nc2nc(C)cc(=O)n2[nH]1)C(=O)c1ccccc1F,n
Cn1c(CCCNC(=O)c2cn(-c3ccccc3)nn2)nc2ccccc21,n
CCCS(=O)(=O)N1CCc2c(nc(-c3ccncc3)nc2N(C)C)C1,n
COc1ccc(Nc2nc(N3CCC(C)CC3)nc3c2cnn3-c2ccccc2)cc1,+
